# Assay results published in PubChem BioAssay (NCATS).
# Results filed as inconclusive are left out. Where a call stands in place of a potency, no number is given. The source made the active and inactive calls. Unless noted, calls come from the whole dose curve; as a rule, active = well fitted curve in the direction sought with a large enough effect; inconclusive = small, poorly fitted or top-dose-only effect, or another doubt; inactive = no such curve, though single readings can be large; an effect the other way counts as inactive or inconclusive.
# Legend:
# [1] = S16 Schwann cell viability assay (CellTiter-Glo assay) (AID 624031);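 note: cellular ATP luminescence as a viability measure; nearly all actives have a fitted effect of over 70% in size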
# Outline: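 This viability control uses native rat S16 Schwann cells grown in DMEM plus 10% FBS. After a 24 h compound treatment at 37 °C, CellTiter-Glo luminescence reports ATP content, scaled against DMSO-treated and cell-free wells.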
# [2] = S16 Schwann cell PMP22 intronic element beta-lactamase assay (AID 624044; calls by dose curve; note: nearly all actives have a fitted effect of over 15% in size); details: S16 rat Schwann cells, PMP22 element beta-lactamase FRET, 24 h; ratio activity, negative = inhibition: at 38.3 µM (top of the series)
# Outline: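 Rat S16 Schwann cells with beta-Lac driven by a PMP22 intronic element, compound-treated 24 h at 37 °C. LiveBLAzer FRET B/G read: 460 nm normalized to potassium clavulanate vs DMSO; 535 nm FRET as viability; concentration-effect curves classified.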
# 7G8 = assay: qHTS profiling for inhibitors of Plasmodium falciparum proliferation (AID 504749); note: nearly all actives have a fitted effect of over 60% in size; note: potency is the fitted concentration of half-maximal effect; details: P. falciparum in erythrocytes, SYBR Green DNA, 72 h; series mostly up to 28.7 µM
# Outline: (§1)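 Readout was DNA-dye fluorescence from lysed cultures, ex 485/em 535 nm. Parasitized red cells had grown 72 h with compound; data scaled between 0.29 uM artemisinin and DMSO wells and corrected using vehicle-only plates.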
# CP201 = assay: as above; details: P. falciparum in erythrocytes, SYBR Green DNA, 72 h; series mostly up to 28.7 µM
# Outline: as §1
# CP203 = assay: as above; details: P. falciparum in erythrocytes, SYBR Green DNA, 72 h; series mostly up to 28.7 µM
# Outline: as §1
# CP215 = assay: as above; details: P. falciparum in erythrocytes, SYBR Green DNA, 72 h; series mostly up to 28.7 µM
# Outline: as §1
# CP247 = assay: as above; details: P. falciparum in erythrocytes, SYBR Green DNA, 72 h; series mostly up to 28.7 µM
# Outline: as §1
# CP266 = assay: as above; details: P. falciparum in erythrocytes, SYBR Green DNA, 72 h; series mostly up to 28.7 µM
# Outline: as §1
# CP268 = assay: as above; details: P. falciparum in erythrocytes, SYBR Green DNA, 72 h; series mostly up to 28.7 µM
# Outline: as §1
# CP291 = assay: as above; details: P. falciparum in erythrocytes, SYBR Green DNA, 72 h; series mostly up to 28.7 µM
# Outline: as §1
# CP297 = assay: as above; details: P. falciparum in erythrocytes, SYBR Green DNA, 72 h; series mostly up to 28.7 µM
# Outline: as §1
# CP305 = assay: as above; details: P. falciparum in erythrocytes, SYBR Green DNA, 72 h; series mostly up to 28.7 µM
# Outline: as §1
# CP325 = assay: as above; details: P. falciparum in erythrocytes, SYBR Green DNA, 72 h; series mostly up to 28.7 µM
# Outline: as §1
# DIV17 = assay: as above; details: P. falciparum in erythrocytes, SYBR Green DNA, 72 h; series mostly up to 28.7 µM
# Outline: as §1
# GB4 = assay: as above; details: P. falciparum in erythrocytes, SYBR Green DNA, 72 h; series mostly up to 28.7 µM
# Outline: as §1
# ICS = assay: as above; details: P. falciparum in erythrocytes, SYBR Green DNA, 72 h; series mostly up to 28.7 µM
# Outline: as §1
# P93_24 = assay: as above; details: P. falciparum in erythrocytes, SYBR Green DNA, 72 h; series mostly up to 28.7 µM
# Outline: as §1
# PAD = assay: as above; details: P. falciparum in erythrocytes, SYBR Green DNA, 72 h; series mostly up to 28.7 µM
# Outline: as §1
# PC26 = assay: as above; details: P. falciparum in erythrocytes, SYBR Green DNA, 72 h; series mostly up to 28.7 µM
# Outline: as §1
# CP335 = assay: as above; details: P. falciparum in erythrocytes, SYBR Green DNA, 72 h; series mostly up to 28.7 µM
# Outline: as §1
SMILES,Potency [1],Potency [2],Potency (7G8),Potency (CP201),Potency (CP203),Potency (CP215),Potency (CP247),Potency (CP266),Potency (CP268),Potency (CP291),Potency (CP297),Potency (CP305),Potency (CP325),Potency (DIV17),Potency (GB4),Potency (ICS),Potency (P93_24),Potency (PAD),Potency (PC26),Potency (CP335)
COC1CC2CCC(C)[C@](O)(O2)C(=O)C(=O)N2CCCCC2C(=O)OC(C(C)CC2CCC(O)C(OC)C2)CC(=O)C(C)/C=C(/C)C(O)C(OC)C(=O)C(C)CC(C)C=CC=C/C=C\1C (some centres not stated),inactive,inactive,1 µM (active),7.57 µM (active),1.69 µM (active),1.51 µM (active),3.16 µM (active),6.75 µM (active),6.01 µM (active),4.78 µM (active),4.26 µM (active),5.36 µM (active),5.36 µM (active),1.69 µM (active),1.69 µM (active),0.891 µM (active),1.41 µM (active),1.26 µM (active),3.79 µM (active),–
CC1(C(=O)O)CCC2(C)CCC3(C)C(=CC(=O)C4C5(C)CCC(O)C(C)(C)C5CCC43C)C2C1 (configuration not stated),inactive,inactive,inactive,inactive,inactive,inactive,inactive,–,inactive,inactive,inactive,inactive,inactive,–,inactive,inactive,inactive,inactive,inactive,inactive
O=C1C(I)=CC(=C(c2cc(I)c(O)c(I)c2)c2ccccc2C(=O)O)C=C1I,inactive,inactive,inactive,inactive,inactive,inactive,inactive,inactive,inactive,inactive,inactive,inactive,inactive,inactive,inactive,inactive,inactive,inactive,inactive,inactive
C[n+]1c2cc(N)ccc2cc2ccc(N)cc21,inactive,inactive,0.0631 µM (active),1.69 µM (active),1.07 µM (active),1.07 µM (active),1.12 µM (active),1.35 µM (active),0.757 µM (active),1.2 µM (active),1.35 µM (active),0.757 µM (active),0.953 µM (active),0.269 µM (active),0.213 µM (active),–,0.562 µM (active),1 µM (active),1.35 µM (active),0.849 µM (active)
CO/N=C(/C(=O)N[C@@H]1C(=O)N2C(C(=O)O)=C(CSc3nc(C)c(CC(=O)O)s3)CS[C@H]12)c1csc(N)n1,inactive,inactive,inactive,inactive,inactive,inactive,inactive,inactive,inactive,inactive,inactive,inactive,inactive,inactive,inactive,inactive,inactive,inactive,inactive,inactive
Cc1ccc(/C=C2/C(=O)C3(C)CCC2C3(C)C)cc1 (configuration not stated),inactive,–,inactive,inactive,inactive,inactive,inactive,inactive,inactive,inactive,–,inactive,inactive,inactive,inactive,inactive,inactive,inactive,inactive,–
CC1(Cn2ccnn2)[C@H](C(=O)O)N2C(=O)C[C@H]2S1(=O)=O (some centres not stated),inactive,–,inactive,inactive,inactive,inactive,inactive,inactive,inactive,inactive,inactive,inactive,inactive,inactive,inactive,inactive,inactive,inactive,inactive,inactive
CO[C@H]1C[C@@H]2CC[C@@H](C)[C@@](O)(O2)C(=O)C(=O)N2CCCC[C@H]2C(=O)O[C@H]([C@H](C)C[C@@H]2CC[C@@H](O)[C@H](OC)C2)CC(=O)[C@H](C)/C=C(\C)[C@@H](O)[C@@H](OC)C(=O)[C@H](C)C[C@H](C)/C=C/C=C/C=C/1C,–,inactive,1 µM (active),6.01 µM (active),1.69 µM (active),1.69 µM (active),3.55 µM (active),–,4.78 µM (active),4.26 µM (active),4.26 µM (active),6.75 µM (active),5.36 µM (active),1.69 µM (active),1.69 µM (active),0.501 µM (active),2 µM (active),1 µM (active),1.51 µM (active),1.9 µM (active)
Cc1ccccc1N1C(=O)c2cc(N)ccc2N/C1=C\F,–,–,inactive,inactive,inactive,inactive,inactive,inactive,inactive,inactive,inactive,inactive,inactive,–,inactive,–,inactive,inactive,inactive,inactive
CO/N=C(/C(=O)N[C@@H]1C(=O)N2C(C(=O)O)=C(CSc3cnns3)CS[C@H]12)c1csc(N)n1,–,inactive,inactive,inactive,inactive,inactive,inactive,–,inactive,inactive,inactive,inactive,inactive,inactive,inactive,inactive,inactive,inactive,inactive,inactive
NC(=O)c1ncn(C2OC(CO)C(O)C2O)c1N (configuration not stated),inactive,inactive,inactive,inactive,inactive,inactive,inactive,inactive,inactive,inactive,inactive,inactive,inactive,inactive,inactive,inactive,inactive,inactive,inactive,–
Nc1nc(F)nc2c1ncn2[C@@H]1O[C@H](CO)[C@@H](O)[C@H]1O,inactive,inactive,inactive,inactive,inactive,inactive,inactive,inactive,inactive,inactive,inactive,–,inactive,inactive,inactive,inactive,inactive,inactive,inactive,inactive
